Bioassay records (PubChem)
Gal4-VP16 FLuc – Gal4-VP16 reporter inhibition counter-screen; Drosophila S2 Gal4-VP16 UAS-luciferase, luminescence, 20 h; Potency, µM (doses to about 53.6 µM), for inactives: at the highest dose activity, negative = inhibition, most hits filed as inhibitors; 310,000 compounds, 3.5% hits; AID 2546;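 further: Gal4-VP16 expression switched on by copper sulfate through the metallothionein promoter; potency means the concentration at half of the fitted maximal effect; nearly all actives have a fitted effect of over 50% in size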
Six1-Eya2 inh – Six1/Eya2 interaction inhibition; AlphaScreen GST-Six1/His-Eya2 binding, biochemical; stronger effect = lower value; activity change, % (test concentration not listed); 360,000 compounds, 0.56% hits; AID 651725; in the data active means activity change below about -65%; inconclusive means mostly about -30% to -63%
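Homogeneous AlphaScreen proximity assay pairing GST-Six1 with His-tagged Eya2 (added as 5X mix: 250 nM and 500 nM) in 50 mM Tris pH 8.0, 300 mM NaCl, 1 mM TCEP. Glutathione donor and nickel acceptor beads; 1 h, 37 °C, dark.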
CtBP-E1A blk – blocks the CtBP interaction with E1A; AlphaScreen GST-E1A/His-CtBP binding, 1536-well; stronger effect = lower value; activity change, % (no concentration beside the values); 340,000 compounds, 0.49% hits; in the data active means activity change below about -65%; inconclusive means mostly about -30% to -63%
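Protein mix (5X: 125 nM each GST-E1A, His-CtBP) was incubated with pinned compound 2 h at 37 deg C in dark, in 50 mM Tris pH 8.0 buffer with 300 mM NaCl. Glutathione donor and nickel acceptor beads followed; AlphaScreen signal read after 1 h.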
RORg inh – inhibitors of mouse ROR gamma transcriptional activity | 310,000 compounds, 5.4% hits | Drosophila S2 Gal4-RORgamma UAS-luciferase reporter, 20 h | P51450 | AID 2551 | Potency, µM (series often up to 53.6 µM), without a hit: at the top dose activity change, negative = inhibition, hits mostly inhibitors; further: potency means the concentration at half of the fitted maximal effect; nearly all actives have a fitted effect of over 60% in size
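Read-out: Photinus luciferase luminescence; inhibitors lower reporter signal. Insect Schneider cells with Gal4-ROR gamma fusion under metallothionein promoter, UAS reporter; 700 uM final copper sulfate induction, 20 hr, ambient temperature.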
PKM2 act – increases activity of human pyruvate kinase M2. P14618. purified PKM2, Kinase-Glo ATP luminescence, activation; response scale: 0% is enzyme alone, no compound. Potency, µM (top dose mostly 57.5 µM), for the others: at the highest dose activation, hits mostly activators. 260,000 compounds, 0.34% hits. AID 1631; further: potency means the concentration at half of the fitted maximal effect; nearly all actives have a fitted effect of over 55% in size
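ATP formation by purified human PK-M2, quantified via coupled luciferase luminescence after 1 h at room temperature with 0.1 mM ADP and 0.5 mM PEP final.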
* marks the source's active call; other numbers are inactive results; ? = inconclusive; nt = no result given; [ ] = another dose, or the depositor's remark. In the library only some 5.6% were active in any assay of this set; here they are far more common. Unless noted, the call rests on the fitted dose curve; in most records, active means well fitted curve in the direction sought with a large enough effect; inconclusive means small, poorly fitted or top-dose-only effect, or another doubt; inactive means no such curve, though single readings can be large; an effect the other way counts as inactive or inconclusive. On the % scale 0 is the no-effect control and ±100 the full control effect.

SMILES	Gal4-VP16 FLuc	Six1-Eya2 inh	CtBP-E1A blk	RORg inh	PKM2 act
O=C(NCCCn1ccnc1)C(=O)NCC1OCCN1S(=O)(=O)c1ccc(F)cc1 (stereo not drawn)	1%	-77*	-73*	-5%	-6%
NC(=O)CC(NC(=O)Cc1ccc(Br)cc1)c1ccc(NCCc2ccccc2F)c([N+](=O)[O-])c1 (stereo not drawn)	14%	-13	-2	-1%	1.6µM*
Cc1sccc1/C=N/NC(=O)c1cccc2ccccc12	?	-2	4	11µM*	0%
O=C(O)CCC(=O)Nc1nc(-c2ccccc2)cs1	6%	-1	6	3%	-5%
Cc1cccc(NC(=O)c2nc[nH]c2C(=O)Nc2cc(Br)ccc2F)c1	nt	4	4	nt	nt
COc1ccc2oc(=O)c(C(=O)Nc3ccccc3C)cc2c1	?	?	nt	0.89µM*	-2%
Cc1ccc(-c2cnc3n2CCCCC3)cc1	-15%	-24	nt	3.5µM*	-2%
COC(C(=O)C(O)C(C)O)C1Cc2cc3cc(OC4CC(OC5CC(O)C(O)C(C)O5)C(O)C(C)O4)c(C)c(O)c3c(O)c2C(=O)C1OC1CC(OC2CC(OC3CC(O)C(OC)C(C)O3)C(O)C(C)O2)C(O)C(C)O1 (stereo not drawn)	nt	-18	6	nt	nt
COCCN(Cc1cc2cc3c(cc2nc1Cl)OCO3)C(=O)c1ccc(C)cc1	?	-4	nt	1.6µM*	-3%
C/C(CC(=O)Nc1ccc2c(c1)OCO2)=N\NC(=O)C(c1ccccc1)c1ccccc1	?	-5	12	16µM*	-5%
O=C(COC(=O)/C=C/c1ccccc1[N+](=O)[O-])NCC(F)(F)F	-3%	19	nt	-20%	-4%
COC(=O)c1cccc(NC(=S)N2CCN(c3ccccc3F)CC2)c1	2%	4	7	14µM*	-8%
COc1cc(/C=C/c2ccc3cccc(OC)c3n2)c(O)c([N+](=O)[O-])c1	-3%	-8	-4	-35%	-14%
CN(O)/C=N/C(=S)Nc1ccc(Cl)cc1Cl	1%	-1	11	18µM*	6%
Cc1ccc(-c2csc(N3CCN(c4ccc5nc(-c6ccncc6)n(CCN6CCCCC6)c5c4)CC3)n2)cc1	-5%	-13	-25	?	2%
O=C1NC[C@H](CCCCN2C[C@H](Cc3ccc(O)cc3)N(CCc3ccccc3)C(=O)C2=O)N(CC2CCCCC2)C1=O	nt	26	25	nt	nt
Cc1c(C(=O)N2CCCCC2)c(S(=O)(=O)NCCc2ccc(Cl)cc2)c(C)n1C	1%	-8	nt	11%	nt
O=C(NCCc1cccs1)c1ccc(Cl)cc1	?	1	-4	8.9µM*	-2%
Oc1ccc(CNc2ccccc2F)c2cccnc12	?	-91*	-94*	10µM*	-3%
COCCCNC(=S)N/N=C/c1ccccc1O	3.5µM*	-90*	nt	0.56µM*	1%
O=C(CC1SC(=NCCc2ccccc2)N(/N=C/c2cccs2)C1=O)Nc1ccc(Cl)cc1 (stereo not drawn)	0.79µM*	0	-1	0.5µM*	-1%
CCCCN(CCCC)S(=O)(=O)c1ccc(C(=O)Nc2nnc(COC)o2)cc1	1µM*	-13	-7	0.45µM*	0%
CCOC(=O)c1ccc(NC(=O)Cn2ncc(Cl)c(Cl)c2=O)cc1	10µM*	-30	-20	?	-6%
S=c1[nH]nc(-c2ccccn2)n1/N=C/c1cccc(Cl)c1	?	?	?	11µM*	-21%
Cc1ccc(C)c(OCCCCn2ccnc2)c1	-13%	-5	1	?	-1%
CCN(CC)C(=O)CSc1nc2cc3c(cc2c(=O)n1CCCCCC(=O)NCc1ccc(OC)cc1)OCO3	-12%	-5	0	-20%	3%
COc1c(Br)cc(Br)cc1/C=N/NC(=O)c1cccnc1	?	-8	-2	?	3%
CNC(=O)c1[nH]cnc1C(=O)Nc1ccccc1C	7.9µM*	-6	-4	11µM*	-10%
S=C(Nc1ccc(Cl)cc1)N(CCCN1CCOCC1)Cc1cccs1	10%	4	-4	13µM*	1%
CSc1nnc(-c2sc3cc(C(F)(F)F)cnc3c2-c2ccccn2)n1C	5%	5	5	-2%	-13%
